PubChem BioAssay AID1851 (National Center for Advancing Translational Sciences (NCATS), 2009)
Screen size: about 16,000 compounds; about 2,600 (16%) were called active. Roughly 20% stayed inconclusive and do not appear here. Calls follow the shape of the dose curve; as a rule, active = well fitted curve in the direction sought with a large enough effect; inconclusive = small, poorly fitted or top-dose-only effect, or effect the other way; inactive = no such curve, though single readings can be large or run the other way. The list is a sample of the results.

The compounds below were run against Cytochrome P450 2D6 (Homo sapiens) (UniProt P10635) (assay: Cytochrome panel assay with activity outcomes). Conditions: recombinant CYP, pro-luciferin dealkylation, luminescence, p450-cyp2d6; series mostly up to 57.1 µM; activity, negative = inhibition: at the top concentration.
% is scaled to controls: 0 for no effect and ±100 for the full control effect.

Cytochrome P450 2D6 (Homo sapiens), sequence (P10635 whole entry, looked up): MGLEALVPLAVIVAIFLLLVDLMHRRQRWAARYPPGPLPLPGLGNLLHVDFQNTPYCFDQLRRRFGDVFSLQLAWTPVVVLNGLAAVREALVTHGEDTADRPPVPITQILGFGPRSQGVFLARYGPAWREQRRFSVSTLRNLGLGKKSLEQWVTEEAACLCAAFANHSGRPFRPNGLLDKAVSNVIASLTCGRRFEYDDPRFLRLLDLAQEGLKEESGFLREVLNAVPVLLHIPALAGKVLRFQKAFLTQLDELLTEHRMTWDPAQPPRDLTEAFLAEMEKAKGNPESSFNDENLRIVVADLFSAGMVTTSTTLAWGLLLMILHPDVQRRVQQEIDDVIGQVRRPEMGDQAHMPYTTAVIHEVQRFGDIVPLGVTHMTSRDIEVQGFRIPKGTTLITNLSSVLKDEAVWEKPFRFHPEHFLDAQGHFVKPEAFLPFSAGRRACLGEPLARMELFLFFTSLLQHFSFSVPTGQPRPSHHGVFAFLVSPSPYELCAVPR

Row | Structure (SMILES) | activity, negative = inhibition | AC50
1 | COc1ccc(C(=O)N/N=C2/C(=O)c3c(C)cc(C)cc3CC2(C)C)cc1 | -4.67% [at 11.4 µM] (inactive) | –
2 | Cc1ccc(N[C@H](c2ccccc2)c2ccc3cccnc3c2O)cc1 | -11.8% [at 11.4 µM] (inactive) | –
3 | CS(=O)c1ccccc1-c1nc(-c2cc(C(F)(F)F)cc(C(F)(F)F)c2)no1 (stereo unspecified) | -17% (inactive) | –
4 | COc1ccc(-c2cnnn2-c2ccc(NC(=O)c3ccco3)cc2)cc1OC | – | 10 µM (active)
5 | Nc1cc(=O)nc(SCC(=O)Nc2cccc3ccccc23)n1CCc1ccccc1 | -26.3% (inactive) | –
6 | O=C(CSc1nnnn1C1CCCC1)Nc1ccc(F)cc1 | – | 14.1 µM (active)
7 | C[N+]1(C)CCO[C@](O)(c2ccccc2)C1 | 0.284% [at 11.4 µM] (inactive) | –
8 | COC(=O)c1cn(NC(=O)c2ccc(F)cc2)c(=O)c2ccccc12 | -22.3% (inactive) | –
9 | COc1cc(C(=O)N2CCC(NC(=O)C(Cc3ccc(C(C)C)cc3)NC(C)=O)CC2)cc(OC)c1OC (stereo unspecified) | -11.8% (inactive) | –
10 | COc1ccc(C)cc1NC(=O)CSc1nnc(-c2ccc(OC)c(OC)c2)n1N | -12.9% (inactive) | –
11 | CCOC(=O)c1[nH]c2cc(OC)c(OC)cc2c1NC(=O)c1ccc2c(c1)OCO2 | -1.54% (inactive) | –
12 | CS(=O)(=O)N1CCC2(CCN(C(c3ccccc3)c3ccccc3)CC2)CC1 | – | 3.16 µM (active)
13 | CC(C)N=c1cc2n(-c3ccc(Cl)cc3)c3ccccc3nc-2cc1Nc1ccc(Cl)cc1 | – | 2.51 µM (active)
14 | CCOC(=O)n1ccn(C)c1=S | 0.903% [at 25.6 µM] (inactive) | –
15 | Oc1cc(O)c2c(c1)O[C@H](c1ccc(O)c(O)c1)[C@@H](O)[C@@H]2c1c(O)cc(O)c2c1O[C@@H](c1ccc(O)c(O)c1)[C@H](O)C2 | -5.15% [at 11.4 µM] (inactive) | –
16 | O=C1c2ccccc2-c2n[nH]c3cccc1c23 | – | 0.398 µM (active)
17 | Cn1cnnc1SCC(=O)n1c2ccccc2c2ccccc21 | 3.63% (inactive) | –
18 | CN(N=O)c1ccc(/C=C\c2ccnc3ccccc23)cc1 | -11% [at 11.4 µM] (inactive) | –
19 | CN(CCC#N)C(=O)c1ccc(CNS(=O)(=O)c2ccc(F)cc2)cc1 | – | 28.2 µM (active)
20 | CCc1cccc(C)c1NC(=O)CSc1nc2ccc(N3C(=O)c4ccccc4C3=O)cc2s1 | 7.32% (inactive) | –
21 | O=C(/C=C/c1ccccc1Cl)NCCN1CCOCC1 | -4.1% (inactive) | –
22 | COC(=O)[C@@]1(Cc2ccc(OC)cc2)[C@H]2c3cc(C(=O)N4CCCC4)n(CCc4c[nH]c5ccc(O)cc45)c3C[C@H]2CN1C(=O)c1ccccc1 | 4.23% (inactive) | –
23 | O=[N+]([O-])c1ccc(CSc2ncnc3c2ncn3[C@@H]2O[C@@H](CO)[C@@H](O)[C@H]2O)cc1 | 2.45% (inactive) | –
24 | CCc1ccccc1NC(=O)c1ccc(F)c(S(=O)(=O)N2CCC(C(N)=O)CC2)c1 | -13.2% (inactive) | –
25 | COc1ccccc1CCn1c(=O)c(-c2ccc(Cl)cc2)nc2cncnc21 | -8.73% (inactive) | –
26 | CS(=O)(=O)Nc1cccc(-c2nc(NCCN3CCOCC3)c3ccccc3n2)c1 | -16.5% (inactive) | –

Row | Structure (SMILES) | activity, negative = inhibition | AC50
27 | COC(=O)C/C=C\[C@@H](C)[C@@H](/C=N\O[C@@H](C)CN1CCCc2nc(C)c(C)cc21)NS(=O)(=O)c1ccc(C)cc1 | – | 3.16 µM (active)
28 | CC1(C)[C@@H]2CC[C@]1(C)[C@@H](OC(=O)CSC#N)C2 | -15% [at 11.4 µM] (inactive) | –
29 | COC(=O)N1CCC2(CC1)CCN(c1cccc(-c3ccccc3)c1)CC2 | -12.4% (inactive) | –
30 | COC(=O)c1ccccc1NC(=O)CSc1nnc(C(CO)NC(=O)c2ccccc2Cl)n1C (stereo unspecified) | -3.42% (inactive) | –
31 | CCC/C=C(\CCC)C(NS(=O)(=O)c1cccc2cccnc12)c1ccc(C(=O)OC)cc1 (stereo unspecified) | -12% (inactive) | –
32 | OCCN1CCN(CCOc2cccc(Cl)c2)CC1 | – | 5.01 µM (active)
33 | N[C@@H](CS(=O)O)C(=O)O | 10.8% (inactive) | –
34 | CCc1ccc(N2CC(C)Cn3c2nc2c3c(=O)n(CCN3CCOCC3)c(=O)n2C)cc1 (stereo unspecified) | -5.49% (inactive) | –
35 | CCN(CCCNC(=O)CC(C(=O)N1CCc2ccccc21)n1ccnc1)c1ccccc1 (stereo unspecified) | – | 3.98 µM (active)
36 | O=C(Cc1ccc2c(c1)CCCC2)Nc1ccccc1Br | -15.8% (inactive) | –
37 | N=C(N)CCNC(=O)[C@@H]1CCC(N)=N1 | 2.49% [at 11.4 µM] (inactive) | –
38 | CCOC(=O)C(C)Sc1ncc(OC)c(Sc2ccc(Cl)cc2)n1 (stereo unspecified) | -12.6% (inactive) | –
39 | CCc1nc2c(c(SC)nn2-c2ccccc2)c(N)c1C(=O)OC | -7.9% (inactive) | –
40 | COc1ccccc1-c1nccc(-n2ccnc2)n1 | – | 15.8 µM (active)
41 | CC(=O)OC[C@@H]1O[C@H](C/C=N\OC[C@@H](O)COCc2ccco2)C=C[C@@H]1OC(C)=O | -5.26% [at 11.4 µM] (inactive) | –
42 | CCn1c(=O)cc(SCC(=O)N2CCN(C(=O)c3ccco3)CC2)c2ccccc21 | -1.47% (inactive) | –
43 | COc1ccc2cc(CCNC(=O)C3CC3)c(=O)[nH]c2c1 | 5.67% (inactive) | –
44 | S=C(S)NCCCn1ccnc1 | – | 0.794 µM (active)
45 | COc1ccc(C2CC(C(F)(F)F)n3nc(C(=O)N(C)Cc4cn(C)nc4C)c(Cl)c3N2)cc1 (stereo unspecified) | -6.09% (inactive) | –
46 | CN(C)C(=O)c1ccc(-c2cncnc2NCc2cccnc2)cc1 | -19.7% (inactive) | –
47 | NS(=O)(=O)c1ccc(N=Nc2nc3[nH]c(=O)[nH]c(=O)c3[nH]2)cc1 | 15.1% [at 11.4 µM] (inactive) | –
48 | Nc1ncnc2c1ncn2[C@H]1O[C@@H](C(=O)OCCO)[C@@H](O)[C@H]1O | 17% [at 11.4 µM] (inactive) | –
49 | COC(=O)CSc1nc(C)cc(C(F)(F)F)c1C#N | 15.4% (inactive) | –
50 | CCOC(=O)N1CCN(C(=O)CCn2nc(-c3ccccc3)ccc2=O)CC1 | -0.57% (inactive) | –
51 | CSc1nc(C)c2c(n1)N(c1ccc(C(F)(F)F)cc1)CC2 | 7.98% (inactive) | –
